Only some compounds are listed: those with a hit (about 12% of all), similar ones and a draw of the others.
G9a block: G9a (human) methyltransferase inhibition. hit rate 8.8% among 350,000. Potency, µM (doses to about 102 µM), usual class: inhibitors. G9a H3K9 monomethylation, AlphaScreen, 2 h. Q96KQ7; note: nearly all actives have a fitted effect of over 75% in size
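AlphaScreen detection with an anti-monomethyl H3K9 antibody quantified product after a 2 h room-temperature reaction containing 500 nM biotinylated H3K9 peptide, 20 µM SAM and 20 nM enzyme, which had been preincubated 15 min with compound.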
BAZ2B block: blocks human BAZ2B; Q9UIF8; AlphaScreen BAZ2B-H3K14Ac peptide displacement; Potency, µM (doses to about 114 µM), usual class: inhibitors; hit rate 4.4% among 360,000; note: nearly all actives have a fitted effect of over 60% in size
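BAZ2B 50 nM plus b-H3(5-23)K14Ac 50 nM, PBS pH 7.4/0.01% Tween-20, 30 min RT; compound added (max 110 uM), 30 min RT; streptavidin donor/Ni-chelate acceptor beads 10 ug/mL final, 20 min dark; AlphaScreen read.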
HP1b chromo inh: blocks HP1-beta chromodomain binding to methylated histone tails. P83916. AlphaScreen HP1-beta / biotin-H3K9me3 peptide binding. Potency, µM (highest dose often 114 µM), actives largely listed as inhibitors. hit rate 0.56% among 390,000. AID 540317; note: nearly all actives have a fitted effect of over 70% in size
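HP1-beta protein (50 nM final) preincubated 30 min at room temperature with biotinylated H3(1-18)K9me3 peptide (50 nM) in PBS pH 7.4, 0.01% Tween-20, then compound added for 30 min. AlphaScreen streptavidin donor/nickel chelate acceptor beads (10 ug/mL final), 30 min dark, luminescence read.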
PLK1 PBD block: blocks phosphopeptide binding to human PLK1 polo-box domain. Plk1 PBD binding of FITC phosphopeptide, fluorescence polarization. Potency, µM, hits mostly inhibitors. hit rate 2.8% among 360,000; note: series mostly up to about 57 µM; nearly all actives have a fitted effect of over 65% in size
Target sequence (P53350 whole entry, looked up, the tested form may be a part): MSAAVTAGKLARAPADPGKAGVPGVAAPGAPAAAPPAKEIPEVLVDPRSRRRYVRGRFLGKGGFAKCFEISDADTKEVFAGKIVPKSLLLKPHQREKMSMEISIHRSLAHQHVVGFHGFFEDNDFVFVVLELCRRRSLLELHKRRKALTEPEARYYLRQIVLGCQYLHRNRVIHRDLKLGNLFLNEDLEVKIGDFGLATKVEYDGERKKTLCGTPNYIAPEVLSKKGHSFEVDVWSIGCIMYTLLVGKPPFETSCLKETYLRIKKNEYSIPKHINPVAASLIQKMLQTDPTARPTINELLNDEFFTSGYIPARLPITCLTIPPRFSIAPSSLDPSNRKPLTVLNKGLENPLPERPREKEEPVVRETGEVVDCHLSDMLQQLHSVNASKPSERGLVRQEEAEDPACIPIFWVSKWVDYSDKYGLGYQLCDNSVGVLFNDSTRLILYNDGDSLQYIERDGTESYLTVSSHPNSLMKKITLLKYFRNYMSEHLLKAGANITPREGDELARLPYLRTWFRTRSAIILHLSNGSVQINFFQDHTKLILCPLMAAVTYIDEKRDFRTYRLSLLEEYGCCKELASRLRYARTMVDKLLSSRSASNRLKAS
Sfp PPTase inh: inhibitors of Bacillus subtilis Sfp phosphopantetheinyl transferase; AID 1490; Biochemical Sfp PPTase activity, qHTS; Q9F4F7; hit rate 3.5% among 310,000; Potency, µM, usual class: inhibitors;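 note: the enzyme is Sfp with the accession as filed and its product quenches rhodamine fluorescence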
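Compounds were incubated with enzyme (final 15 nM) for 15 min at room temperature before substrate addition started the reaction. Fluorescence at 525 nm excitation, 598 nm emission was recorded immediately and after 30 minutes.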
JMJD2A Tudor: blocks the human JMJD2A Tudor domain. O75164. AlphaScreen JMJD2A-Tudor / H3K4me3 peptide binding. Potency, µM (highest dose often 114 µM), actives largely listed as inhibitors. hit rate 4.4% among 390,000. AID 504339; note: nearly all actives have a fitted effect of over 50% in size
Large screens that a line does not name were inactive; ! = a repeat was not active. Calls come from the whole dose curve; as a rule, active = well fitted curve in the direction sought with a large enough effect; inconclusive = small, poorly fitted or top-dose-only effect, or another doubt; inactive = no such curve, though single readings can be large; an effect the other way counts as inactive or inconclusive.

Cc1cc(C)c2cc(C(=O)Nc3ccc(C)c(F)c3)[nH]c2c1	G9a block 44.7µM
O=C(O)c1ccccc1C(=O)Nc1ccc(Oc2cccc3ccccc23)cc1	G9a block 40µM, BAZ2B block 50µM
Cc1ccc(OCc2cc(C(=O)N3CC4C[C@@H]5CC3C[C@H](C4)C5)no2)cc1C	none
COC(=O)C1=C(C(=O)OC)C(c2ccc(OC)c(OC)c2)c2sc(=O)[nH]c2S1 (stereo not given)	G9a block 28µM, Sfp PPTase inh 20µM, JMJD2A Tudor 40µM
COCCNCC1C(Oc2ccc(Cl)cc2)C(=O)N1c1ccccc1C (stereo not given)	none
COc1ccc(NC(=O)Nc2ccon2)cc1OC	none
C=CC1=C2C=C(C3CC3)N(Cc3ccco3)C=C2C(=O)C(C)(OC(=O)c2ccco2)C1=O (stereo not given)	none (no result: G9a block, BAZ2B block, HP1b chromo inh, PLK1 PBD block, JMJD2A Tudor)
COc1ccc(N2CCN(Cc3nc(N)nc(Nc4ccccc4OC)n3)CC2)cc1	G9a block 40µM, BAZ2B block 28µM, JMJD2A Tudor 56µM
c1nc(NCCN2CCOCC2)c2c3c(sc2n1)CCCCC3	G9a block inconclusive
O=C(CSc1nc2ccccc2s1)Nc1ccc(N2CCOCC2)c(Cl)c1	G9a block 7.1µM
CC(C)(C)NC(=O)C(c1ccc(O)cc1)N(Cc1ccco1)C(=O)Cn1nnc(-c2cccs2)n1 (stereo not given)	G9a block 20µM, JMJD2A Tudor inconclusive
Cc1ccc(/C=C2/N=C(c3ccccc3)NNC2=O)cc1	G9a block 14.1µM
c1ccc(Cn2nnc3c(Nc4ccc5c(c4)OCO5)nc(C4CC4)nc32)cc1	BAZ2B block inconclusive, Sfp PPTase inh 89µM
CCc1ccc(NC(=O)C2CCCN2S(=O)(=O)c2ccc3c(c2)CCCC(=O)N3)cc1 (stereo not given)	none (no result: PLK1 PBD block, Sfp PPTase inh)
COC(=O)c1cccc(N2C(=O)c3ccccc3S2(=O)=O)c1	G9a block 56µM
COc1ccc(NC2=C(C(C)=O)C(c3ccc(N(C)C)cc3)C(C(C)=O)C(C)(O)C2)cc1 (stereo not given)	G9a block 20µM
COc1ccc(CCNC(=O)CSc2ccc(-c3ccco3)nn2)cc1OC	G9a block 45µM, Sfp PPTase inh inconclusive
Cc1ccc(NC(=O)CN(C)C(=O)c2cccc(-n3cccc3)c2)cc1	G9a block 25µM, BAZ2B block 11µM, HP1b chromo inh 20µM, PLK1 PBD block inconclusive, JMJD2A Tudor inconclusive (no result: Sfp PPTase inh)
NS(=O)(=O)c1ccc(NCc2ccccc2OCc2ccc(F)cc2)cc1	G9a block inconclusive, BAZ2B block 56µM
CCOC(=O)N1CCN(C(=O)CCc2nc3sc4c(c3c(=O)[nH]2)CCCC4)CC1	none
CCOC(=O)C1=C(C)N=c2s/c(=C\c3ccc(OCC(=O)O)c(OC)c3)c(=O)n2C1c1ccc(OC)cc1 (stereo not given)	G9a block 56µM, BAZ2B block 79µM, JMJD2A Tudor 79µM
CC(=O)c1ccc(Nc2nc3ccccc3nc2-n2nc(C)cc2C)cc1	none (no result: PLK1 PBD block, Sfp PPTase inh)
Cn1c2ccccc2c2cc(C(=O)N3CCOCC3)sc21	G9a block inconclusive, Sfp PPTase inh 45µM
COc1cccc2cc(C(=O)C3=C(O)C(=O)N(CCCN(C)C)C3c3ccncc3)oc12 (stereo not given)	G9a block inconclusive (no result: HP1b chromo inh, PLK1 PBD block, JMJD2A Tudor)
N/C(=N\O)c1ccc(NC(=O)c2ccc(Br)o2)cc1	HP1b chromo inh inconclusive, PLK1 PBD block 15µM, JMJD2A Tudor inconclusive
NC(=O)NC(=O)COC(=O)c1cccc(NS(=O)(=O)/C=C/c2ccccc2)c1	G9a block inconclusive
Cc1c(CCNS(=O)(=O)c2ccccc2)sc2nc(-c3ccc(Cl)cc3)nn12	none (no result: PLK1 PBD block, Sfp PPTase inh)
CCCC1CC(C)(C(=O)CSc2n[nH]c(-c3ccccc3)n2)OC1=O (stereo not given)	G9a block 32µM, BAZ2B block inconclusive, Sfp PPTase inh 79µM, JMJD2A Tudor 35µM
Cc1ccc(NC(=O)c2ncc(Cl)c(Cl)c2Cl)cc1C	none
CCCS(=O)(=O)c1c(S(=O)(=O)CCC)c2ccc(C(C)=O)cn2c1C(=O)OC	G9a block 35.5µM, PLK1 PBD block inconclusive
Cc1ccc(OCCCNC2CCCC2)cc1	G9a block 13µM, BAZ2B block inconclusive, JMJD2A Tudor 22µM
C#CCOCCOCCOCCNc1nc(N2CCN(C(=O)[C@H]([C@@H](C)CC)n3cc([C@@H](N)Cc4ccc(O)cc4)nn3)CC2)nc(N2CCN(C(=O)[C@H](Cc3ccc(O)cc3)n3cc([C@@H](N)C(C)CC)nn3)CC2)n1 (stereo not given in full)	G9a block inconclusive, BAZ2B block 79.4µM, JMJD2A Tudor 22.4µM
COc1cc(C(C#N)N2CCC(c3ccccc3)=N2)ccc1O (stereo not given)	G9a block 10µM
COc1cccc(-n2c(C)cc(/C=C3\C(=N)N4N=C(CC(=O)N5CCOCC5)SC4=NC3=O)c2C)c1	BAZ2B block 50µM
Cc1cccc(-c2nnc3sc(-c4ccccc4C)nn23)c1	Sfp PPTase inh 50.1µM
CCOC(=O)C1CCCN(C(=O)CCS(=O)(=O)c2cc3c(cc2Cl)NC(=O)CO3)C1 (stereo not given)	none (no result: PLK1 PBD block, Sfp PPTase inh)
Cc1cc[n+](-c2[nH]c(=O)sc2/C=N/N=C(\[O-])c2ccccc2)cc1	BAZ2B block 50µM, Sfp PPTase inh inconclusive, JMJD2A Tudor inconclusive
O=C(NCCc1ccc(F)cc1)C(=O)NCC(c1ccc2c(c1)OCO2)N1CCOCC1 (stereo not given)	none (no result: PLK1 PBD block, Sfp PPTase inh)
O=C(CCSc1nc2ccccc2o1)N1CCOCC1	G9a block 14µM
COc1ccc(CNC(=O)c2cc(-c3ccc(OC)c(OC)c3)nc3n[nH]c(-c4ccc(C)cc4)c23)cc1	none (no result: PLK1 PBD block, Sfp PPTase inh)
Cc1cccc(NC(=O)CNC(=O)c2cccc(-n3cccc3)c2)c1C	G9a block 35µM, BAZ2B block 14µM, HP1b chromo inh inconclusive, PLK1 PBD block inconclusive, JMJD2A Tudor 14µM (no result: Sfp PPTase inh)
Cc1csc(NC(=O)CSc2ncc(-c3ccccc3)[nH]2)n1	G9a block 3.2µM, BAZ2B block 50µM
Cc1ccc(/C=C2/SC(=S)N(C3CCCCC3)C2=O)o1	G9a block 40µM, BAZ2B block inconclusive, PLK1 PBD block inconclusive
COc1ccc(C(C#N)N2CCC(c3ccccc3)=N2)cc1OC (stereo not given)	G9a block 18µM
CCc1cccc(N2C(=O)CS(=O)(=O)C23C(=O)N(Cc2ccccc2)c2ccc(C)cc23)c1 (stereo not given)	none (no result: PLK1 PBD block, Sfp PPTase inh)
O=c1c2ccccc2nc(COc2ccccc2)n1/N=C/c1ccc(O)c(O)c1	G9a block 3.2µM, BAZ2B block 45µM, JMJD2A Tudor inconclusive
O=S(=O)(c1ccc(F)cc1)c1nc(-c2ccco2)oc1Nc1ccccc1	G9a block inconclusive
